A number with no mark means an inactive call. Records with an inconclusive call do not appear. Activity calls are given as the source filed them. Calls come from the whole dose curve; as a rule, active = well fitted curve in the direction sought with a large enough effect; inconclusive = small, poorly fitted or top-dose-only effect, or another doubt; inactive = no such curve, though single readings can be large; an effect the other way counts as inactive or inconclusive.

Assay [1] addresses Calcium and integrin-binding protein 1 (Homo sapiens) (UniProt Q99828). Nature of the assay: Primary qHTS for Identification of Calcium Integrin Binding Protein 1 (CIB1) Competitor (AID 1508620).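 Note: GST tagged CIB1 binding a fluorescein labelled alphaIIb integrin peptide tracer; top concentration of the series differs between compounds; % is set by controls: 0 for no effect and ±100 for the full control effect.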 The method in brief:
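Fluorescence polarization competition: GST-tagged CIB1 (1 uM final) preincubated with compound 15 min at room temperature, then FITC-labelled alphaIIb peptide (100 nM final) added. After 15 min at room temperature, polarization read at Ex 480/Em 540.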

Assay [2] concerns the target Glutathione peroxidase 1 (Homo sapiens) (UniProt P07203). Nature of the assay: Primary qHTS Assay for Inhibitors of Recombinant Selenoprotein Glutathione Peroxidase 1 (GPX1) (AID 1845191). Note: % is set by controls: 0 for no effect and ±100 for the full control effect; nearly all actives have a fitted effect of over 65% in size. An outline of the steps:
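GR-coupled assay: compounds preincubated 30 min at room temperature with GPX1, then reaction started with CHP; final 10 nM GPX1, 1 mM GSH, 0.5 mM CHP, 0.5 mM NADPH, 100 nM GR, 0.01% BSA, pH 7.5 Tris buffer. NADPH fluorescence (340/450 nm) read at 0 and 15 min.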
In general terms: Quantitative high-throughput screening tests each substance at several concentrations.

The target of assay [3] is Phospholipid hydroperoxide glutathione peroxidase GPX4 (Homo sapiens) (UniProt P36969). Description: Primary qHTS Assay for Inhibitors of Recombinant Selenoprotein Glutathione Peroxidase 4 (GPX4) (AID 1845192). Note: % is set by controls: 0 for no effect and ±100 for the full control effect; nearly all actives have a fitted effect of over 65% in size. The method in brief:
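GR-coupled assay: recombinant GPX4 preincubated 30 min with compound at room temperature; final 200 nM GPX4, 1 mM GSH, 0.5 mM cumene hydroperoxide, 0.5 mM NADPH, 100 nM GR, 0.01% BSA, pH 7.5 Tris. NADPH fluorescence (340/450 nm) read at 0 and 15 min.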

For assay [4], the target named is Luciferin 4-monooxygenase (Photinus pyralis) (UniProt P08659). Nature of the assay: Primary firefly luciferase (FLuc) qHTS assay for identification of artifact compounds. (AID 1845220). Note: nearly all actives have a fitted effect of over 60% in size. As to conditions: outcome: dose series up to 54.1 µM unless noted. An outline of the steps: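 Titrated compounds were incubated 15 min at RT, protected from light, with luciferin and ATP at 10 uM; reaction started with 10 nM FLuc, luminescence imaged at 5 min, and concentration-response fitted by Hill equation.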

Assay [5] can be described thus: Primary fluorescence-based thiol-reactive (MSTI) qHTS assay for identification of artifact compounds. (AID 1845221). Note: nearly all actives have a fitted effect of over 65% in size. Note: potency is the fitted concentration of half-maximal effect. An outline of the steps:
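Compounds were incubated 1 h at room temperature in the dark with the MSTI probe (4 uM) in PBS pH 7.4, 2% DMSO. Signals were normalized between Acetyl-MSTI and MSTI.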

The test system of assay [6] is Nanoluciferase (engineered Oplophorus gracilirostris luciferase). Description: Primary Nanoluciferase (NLuc) qHTS assay for identification of artifact compounds. (AID 1845222).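 Note: NLuc secreted into diluted conditioned medium of S16 cells; 0% = DMSO and -100% = no enzyme.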 An outline of the steps: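 qHTS format, against NLuc in S16 cell-conditioned medium. Nano-Glo substrate 1:100 was added after 15 min at room temperature. Luminescence was taken after a further 5 min.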

A further assay relates to HaCat. Nature of the assay: Cytotoxic Profiling of Annotated Libraries Using Quantitative High-Throughput Screening (AID 1296008). For max response: % is set by controls: 0 for no effect and ±100 for the full control effect. Note: nearly all actives have a fitted effect of over 60% in size. Note: potency is the fitted concentration of half-maximal effect. The note with it: Five cell lines viability, CellTiter-Glo ATP luminescence, 48-72 h; max response: active compounds read low. The method in brief:
(§1)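 Cells exposed to compounds for 48 or 72 hr at 37 degrees Celsius. Viability read as ATP-coupled luminescence with CellTiter-Glo after 10 min at room temperature.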

The next assay deals with NIH3T3. The description is as above. The note with it: Five cell lines viability, CellTiter-Glo ATP luminescence, 48-72 h; max response: active compounds read low. The method in brief:
as §1
(Cellular ATP, detected with luciferase, serves as a proxy for viable cell number.)

A further assay relates to C33A. Description: Primary qHTS to identify gynecologic anti-cancer compounds using libraries of approved drugs and bioactive compounds (AID 1345084). Note: nearly all actives have a fitted effect of over 55% in size. Note: potency is the fitted concentration of half-maximal effect. As to conditions: Gynecologic cancer cell panel viability, ATPlite luminescence, 48 h; series mostly up to 57.5 µM. An outline of the steps: (§2)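 Luminescence from the ATPlite ATP-monitoring reagent indicates viable cell number; lower signal means cytotoxicity. Cells received compound 16 h after seeding and were exposed for 48 h across five concentrations.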

Another assay relates to CAOV3. The description is as above. The note with it: Gynecologic cancer cell panel viability, ATPlite luminescence, 48 h; series mostly up to 57.5 µM. The method in brief: as §2
Another assay deals with CASKI. The description is as above. The note with it: Gynecologic cancer cell panel viability, ATPlite luminescence, 48 h; series mostly up to 57.5 µM. An outline of the steps: as §2
The test system of another assay is Es-2. The description is as above. As to conditions: Gynecologic cancer cell panel viability, ATPlite luminescence, 48 h; series mostly up to 57.5 µM. The method in brief:
as §2

The test system of the next assay is Hek293T. The description is as above. The note with it: Gynecologic cancer cell panel viability, ATPlite luminescence, 48 h, control line for the selectivity index; series mostly up to 57.5 µM. The method in brief: as §2
A further assay deals with JEG-3. The description is as above. As to conditions: Gynecologic cancer cell panel viability, ATPlite luminescence, 48 h; series mostly up to 57.5 µM. The method in brief:
as §2

In another assay the test system is OV90. Described as above. The note with it: Gynecologic cancer cell panel viability, ATPlite luminescence, 48 h; series mostly up to 57.5 µM. The method in brief:
as §2

For another assay, the system named is PA-1. Described as above. The note with it: Gynecologic cancer cell panel viability, ATPlite luminescence, 48 h; series mostly up to 57.5 µM. The method in brief:
as §2

The test system of a further assay is Tov-21-G. Described as above. As to conditions: Gynecologic cancer cell panel viability, ATPlite luminescence, 48 h; series mostly up to 57.5 µM. An outline of the steps:
as §2

In another assay the test system is Tov112D. The assay is described as above. The note with it: Gynecologic cancer cell panel viability, ATPlite luminescence, 48 h; series mostly up to 57.5 µM. The method in brief: as §2
The test system of assay [7] is Zika virus NS2B-NS3 protease (linked construct). Nature of the assay: Primary screen NINDS Rhodamine qHTS for Zika virus inhibitors (AID 1347160). Note: nearly all actives have a fitted effect of over 55% in size. An outline of the steps: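 Purified linked NS2B-NS3 protease (NS2B hydrophilic domain joined to NS3 protease by flexible linker), 25 nM in 10 mM Tris-HCl pH 8.0, 0.01% Tween 20. Compounds titrated, 15 min preincubation at room temperature; 1.5 microM Rhodamine110 substrate, FITC fluorescence change over 15 min.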

Assay [8] is described as follows: Primary redox qHTS assay for identification of artifact compounds. (AID 1845223). Note: potency is the fitted concentration of half-maximal effect. An outline of the steps: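 Amplex Red (25 uM) and HRP (250 mU/mL) in HBSS, with compounds for 15 min, then 250 uM DTT for 30 min, room temperature, dark. Fluorescence 525/598 nm read; normalized to DMSO and 10 uM DA3003; Hill fit.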

Sequence of Phospholipid hydroperoxide glutathione peroxidase GPX4 (Homo sapiens) (P36969 whole entry, looked up): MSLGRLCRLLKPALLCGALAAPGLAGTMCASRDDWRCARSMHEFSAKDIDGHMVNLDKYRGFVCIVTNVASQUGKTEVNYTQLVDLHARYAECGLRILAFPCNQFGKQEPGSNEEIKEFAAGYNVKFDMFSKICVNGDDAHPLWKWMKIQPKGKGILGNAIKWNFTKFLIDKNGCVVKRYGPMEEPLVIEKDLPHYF
Sequence of Glutathione peroxidase 1 (Homo sapiens) (P07203 whole entry, looked up): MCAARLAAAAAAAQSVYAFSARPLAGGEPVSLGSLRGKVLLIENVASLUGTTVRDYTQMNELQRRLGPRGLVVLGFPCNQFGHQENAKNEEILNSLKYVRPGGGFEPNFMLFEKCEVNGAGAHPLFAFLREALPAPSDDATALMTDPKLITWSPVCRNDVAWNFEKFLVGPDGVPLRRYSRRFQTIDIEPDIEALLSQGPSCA
Sequence of Calcium and integrin-binding protein 1 (Homo sapiens) (Q99828 whole entry, looked up): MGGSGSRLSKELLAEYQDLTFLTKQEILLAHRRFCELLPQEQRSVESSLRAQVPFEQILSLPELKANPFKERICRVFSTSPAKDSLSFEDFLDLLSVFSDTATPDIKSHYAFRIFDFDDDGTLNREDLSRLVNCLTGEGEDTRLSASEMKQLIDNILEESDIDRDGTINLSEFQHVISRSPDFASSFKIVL

In the case of `Cc1ccc2c(c1)[C@H]1CN(C)CC[C@H]1N2C(=O)CSc1nnnn1-c1ccc(Cl)cc1`, the Potency entry (in assay [1]; in [2]; in assay [3]; in assay [5]; in assay [6]; with C33A) was “inactive” throughout. The Potency entry in the assay on CAOV3, in the assay on CASKI, in the assay on Es-2, with Hek293T, with JEG-3 and in the assay on OV90 was “inactive” throughout. The Potency result with PA-1, with Tov-21-G and in the assay with Tov112D was “inactive” in each case. For the same molecule, the outcome (in [4]; in the assay on HaCat; in the assay on NIH3T3) was inactive.

Turning to `CC(=O)O[C@H]1C[C@]2(O)[C@@H]3CC[C@@H]4C[C@@H](O)CC[C@]4(C)[C@H]3CC[C@]2(C)[C@H]1c1ccc(=O)oc1`, the Potency entry in assay [7], in assay [1], in [2], in [3], in assay [5] and in assay [6] was “inactive” in each case. Besides, in assay [4], the outcome was inactive. For the same molecule, in the assay on NIH3T3, the max response is -9.3%. Besides, the Potency in the assay with C33A was 28.2 nM (active); with CAOV3, 158 nM (active); in the assay on CASKI, 398 nM (active); in the assay with Es-2, 100 nM (active); in the assay with Hek293T it was 89.1 nM (active); with JEG-3, 316 nM (active). The Potency is 100 nM (active) with PA-1 and 89.1 nM (active) in the assay with Tov-21-G.

Take `CCOc1ccc(Oc2ccc(OCc3cc(F)ccc3F)cc2)c(N)c1`: the Potency result in assay [7], in assay [1], in assay [2], in assay [3], in [6] and in assay [8] was “inactive” in each case. Besides, the Potency result in the assay with C33A, in the assay with CAOV3, with CASKI, with Es-2, with Hek293T and in the assay with JEG-3 was “inactive” each time. For the same molecule, the Potency result in the assay with OV90, in the assay with PA-1, in the assay on Tov-21-G and in the assay on Tov112D was “inactive” throughout. Besides, the molecule was called inactive in assay [4]. Also, in assay [5], the Potency was 8440 nM (active). The max response is -5.94% in the assay on HaCat and -0.81% with NIH3T3.

Regarding `CC[C@H](O)[C@@H](C)[C@H]1O[C@@H]1C[C@H](C)/C=C/C=C(\C)[C@H]1OC(=O)C[C@H](O)CC[C@@](C)(O)[C@@H](OC(C)=O)/C=C/[C@@H]1C`, the Potency entry (in assay [1]; in assay [2]; in [3]; in assay [8]; with JEG-3) was “inactive” throughout. Further, the call in assay [4] was inactive. Moreover, in the assay with NIH3T3, the Potency is 11.6 nM (active).

Regarding `CN(C)[C@@H]1C(=O)C(C(N)=O)=C(O)[C@@]2(O)C(=O)C3=C(O)c4c(O)ccc(Cl)c4[C@@](C)(O)C3C[C@@H]12` (some centres undefined), the Potency result (in assay [7]; in assay [2]; in assay [3]; in assay [6]; in the assay on C33A; in the assay with CAOV3) was “inactive” throughout. The Potency entry with CASKI, with Es-2, in the assay on Hek293T, with JEG-3, in the assay with OV90 and in the assay with PA-1 was “inactive” in each case. Besides, the Potency result in the assay on Tov-21-G and in the assay on Tov112D was “inactive” each time. The outcome (in [4]; with NIH3T3) was inactive.

Turning to `C=C1C2(C)CC3C(C)(O)C4=CC(=O)OC(C)(C)C4=CCC3(C)C13C(=O)OC(C)C3(O)C2=O` (centres undefined), the Potency entry (in [7]; in assay [3]; in assay [6]; in the assay on C33A; with CAOV3; in the assay on CASKI) was “inactive” each time. Also, the Potency entry in the assay with Es-2, in the assay on Hek293T, with JEG-3, in the assay on OV90, with PA-1 and in the assay with Tov-21-G was “inactive” each time. Further, the Potency entry in the assay with Tov112D is “inactive”. For the same molecule, the molecule was called inactive in assay [4]. In addition, in [8], the Potency is 733 nM (active). For the same molecule, the max response in the assay on NIH3T3 is -1.67%.

Regarding `CCCCCCC1C(=O)O[C@H](C)[C@H](NC(=O)c2cccc(NC=O)c2O)C(=O)O[C@@H](C)[C@@H]1OC(=O)CC(C)C` (some centres undefined), the Potency entry (in [1]; in [3]; in assay [6]; with JEG-3; with Tov112D) was “inactive” each time. For the same molecule, in assay [4], the molecule was classed as inactive. For the same molecule, the Potency in assay [5] is 1890 nM (active); in the assay on CAOV3, 3160 nM (active); with CASKI it was 1000 nM (active); with Es-2 it was 355 nM (active); in the assay with OV90, 355 nM (active).

The values above are taken from PubChem BioAssay (NCATS).
